AmpC inh detg: blocks E. coli AmpC beta-lactamase in detergent assay. P00811. AmpC hydrolysis of nitrocefin, absorbance 480 nm, 0.01% Triton. Potency, µM (highest dose often 114 µM), without a hit: at the top dose activity change, negative = inhibition, usual class: inhibitors. hit rate 0.041% among 370,000. AID 485294;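 further: 0% = no-compound wells and -100% = no-enzyme wells; nearly all actives have a fitted effect of over 25% in size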
Target sequence (P00811 whole entry, looked up): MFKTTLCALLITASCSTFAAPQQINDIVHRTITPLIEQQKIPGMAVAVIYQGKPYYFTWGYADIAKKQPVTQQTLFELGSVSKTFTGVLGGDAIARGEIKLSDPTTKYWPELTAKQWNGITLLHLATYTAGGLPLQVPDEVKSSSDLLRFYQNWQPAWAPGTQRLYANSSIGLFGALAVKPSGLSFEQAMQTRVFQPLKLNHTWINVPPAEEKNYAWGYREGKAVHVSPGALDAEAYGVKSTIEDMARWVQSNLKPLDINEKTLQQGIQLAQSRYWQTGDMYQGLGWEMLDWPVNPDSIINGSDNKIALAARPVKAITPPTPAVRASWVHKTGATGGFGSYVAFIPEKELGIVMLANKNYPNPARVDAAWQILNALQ
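20 mM phosphate pH 7.0 + 0.01% (detergent screen) or 0.0001% Triton X-100; 5.3 nM AmpC reagent; cpd preinc 15 min RT; nitrocefin (800 uM stock) to start; A480 q20 s × 4 min; Activity was normalised to no-enzyme and no-compound control wells.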
Pf growth 48h: P. falciparum growth inhibition at 48 hours (one generation) | AID 504832 | P. falciparum luciferase growth in erythrocytes, 48 h | hit rate 5.9% among 310,000 | Potency, µM (highest dose often 28.7 µM), for the others: at the highest dose activity change, negative = inhibition, most hits filed as inhibitors
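Read-out is firefly luciferase luminescence from an integrated reporter in P. falciparum, so falling signal marks reduced parasite growth. Infected erythrocytes were at 2% hematocrit and 0.1% parasitemia (final) in Albumax-supplemented RPMI 1640.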
AMA1 RON2 block: AMA1-RON2 (P. falciparum) interaction inhibition; Potency, µM (top dose mostly 58.2 µM), for inactives: top-dose activity change, negative = inhibition, hits mostly inhibitors; AlphaScreen AMA1-biotinylated RON2 peptide binding; hit rate 0.2% among 360,000;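 further: 0% = vehicle wells and -100% = peptide control; nearly all actives have a fitted effect of over 45% in size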
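AMA1 (3D7) with his tag at 25 nM final met compounds first, then biotinylated RON2 peptide at 25 nM; detection used donor plus acceptor beads, 10 µg/mL apiece, read by AlphaScreen after 30 min at room temperature.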
HCV inhibitor: HCV inhibition | Potency, µM (titrated, usually from 41.8 µM), for inactives: top-dose activity change, negative = inhibition, usual class: inhibitors | AID 651820 | Huh7.5.1 HCVcc-Cre infection, luciferase reporter, 44 h | hit rate 3.4% among 340,000
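Seed cells (1,000/well) for 4 h; treat with compound and infect with HCVcc-Cre, moi about 0.5. Incubate 44 h, then detect luciferase activity.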
Pf growth 96h: P. falciparum growth inhibition at 96 hour, primary screen for plastid delayed-death inhibitors; Potency, µM (top dose mostly 28.7 µM), for the others: at the top dose activity change, negative = inhibition, usual class: inhibitors; P. falciparum luciferase reporter growth, 96 h; hit rate 6.9% among 320,000
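Two parasite generations (96 h, 37 C, 5% CO2) of compound exposure in infected erythrocytes (0.05% parasitemia, 2% hematocrit). Luciferase-reporter P. falciparum; decreased luminescence indicates inhibited growth, aimed at apicoplast-acting delayed death.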
AmpC no deterg: AmpC beta-lactamase inhibition without detergent; P00811; AmpC nitrocefin hydrolysis, absorbance 480 nm, 0.0001% Triton; Potency, µM (titrated, usually from 57.1 µM), inactives show top-dose activity change, negative = inhibition, usual class: inhibitors; hit rate 0.52% among 330,000; AID 485341;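 further: plate controls were no compound for no effect and no enzyme for full effect; nearly all actives have a fitted effect of over 20% in size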
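AmpC (5.3 nM in the dispensed reagent) in 20 mM phosphate pH 7.0 with 0.01% (detergent screen) or 0.0001% Triton X-100 was preincubated with compounds for 15 min at room temperature. Nitrocefin was then added from an 800 uM solution, and hydrolysis was followed at 480 nm.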
* = called active by the depositor; [ ] = dose if it differs, or a comment. Most compounds without a hit are left out; they make up all but 11% or so of the library. The call rests on the fitted dose curve; in most records, active means well fitted curve in the direction sought with a large enough effect; inconclusive means small, poorly fitted or top-dose-only effect, or another doubt; inactive means no such curve, though single readings can be large; an effect the other way counts as inactive or inconclusive. Unless noted, on the % scale 0 is the no-effect control and ±100 the full control effect; potency means the concentration at half of the fitted maximal effect.

Screening Cc1c(OCC(=O)NCc2ccncc2)ccc2c3c(c(=O)oc12)CCC3 returned AmpC inh detg 2%, Pf growth 48h inconclusive, AMA1 RON2 block 0%, HCV inhibitor 3%, Pf growth 96h 13µM* and AmpC no deterg -25%.
CCCCCc1cc(=O)oc2c(C(CCN3CCCCC3)c3ccc4c(c3)OCO4)c(OC)cc(OC)c12 (centres undefined) was read as AmpC inh detg 5%, Pf growth 48h 10µM*, AMA1 RON2 block -15%, HCV inhibitor inconclusive, Pf growth 96h 4.7µM* and AmpC no deterg 142%.
Cc1ccccc1S(=O)(=O)Cc1ccc(C(=O)NCc2ccccc2Cl)o1 was read as AmpC inh detg -11%.
COc1ccccc1C(=O)NNS(=O)(=O)c1ccc(F)cc1 was read as AmpC inh detg inconclusive, Pf growth 48h 3%, AMA1 RON2 block -7%, HCV inhibitor 28%, Pf growth 96h 4.1µM* and AmpC no deterg -17%.
COc1ccc(CNC(=O)CN(C(=O)CCC(=O)Nc2nccs2)c2ccc(C)cc2)cc1 was read as AmpC inh detg -2%, Pf growth 48h inconclusive, AMA1 RON2 block 9%, HCV inhibitor -16%, Pf growth 96h 7.4µM* and AmpC no deterg -15%.
Screening COc1ccccc1NC(=O)N1CCN(c2ncccn2)CC1 returned AmpC inh detg -15%, Pf growth 48h 0%, AMA1 RON2 block 4%, HCV inhibitor 1% and AmpC no deterg -9%.
COc1cc(NCCCC(C)N)c2ncccc2c1 (centres undefined) was read as AmpC inh detg -11%, Pf growth 48h 0.26µM*, AMA1 RON2 block -91%, HCV inhibitor inconclusive, Pf growth 96h 0.85µM* and AmpC no deterg 82%.
`CCC12CN3CC(CC)(CN(C1)C3c1cc(Br)ccc1OC)C2=O` (centres undefined) gave AmpC inh detg 14%.
`CCOP(=S)(OCC)N1CCOCCOCCN(P(=S)(OCC)OCC)CCOCCOCC1` gave AmpC inh detg -1%, Pf growth 48h 6.6µM*, AMA1 RON2 block -8%, HCV inhibitor -16%, Pf growth 96h inconclusive and AmpC no deterg 217%.
`CN(C)S(=O)(=O)N1CCN(CC(=O)Nc2ccc(Br)cc2)CC1` gave AmpC inh detg 3%, Pf growth 48h -10%, AMA1 RON2 block 2%, HCV inhibitor 0%, Pf growth 96h 5.2µM* and AmpC no deterg 26%.
For Cc1cccc(Cn2c(COc3ccc(Cl)cc3)nc3ccccc32)c1 the results were AmpC inh detg 0%.
For CCOC(=O)c1[nH]c(C)c(CCC(=O)Nc2ccc(C)cc2Cl)c1C the results were AmpC inh detg 25%.
CC(=O)Nc1ccc2nc(-c3ccncc3)[nH]c2c1 was read as AmpC inh detg -3%, AMA1 RON2 block -1%, HCV inhibitor 11%, Pf growth 96h -2% and AmpC no deterg -6%.
Screening COc1ccc(NS(=O)(=O)c2cc(NC(=O)c3cc(F)c(F)c(F)c3F)ccc2N2CCCC2)cc1 returned AmpC inh detg -6%, Pf growth 48h 25%, AMA1 RON2 block -15%, HCV inhibitor inconclusive, Pf growth 96h inconclusive and AmpC no deterg -51%.
CC1(OC(=O)C2CCCC2)C(=O)C=C2C=C(c3ccsc3)N(Cc3ccccc3)C=C2C1=O (centres undefined) was read as AmpC inh detg 1%, Pf growth 48h 12µM*, AMA1 RON2 block -14%, HCV inhibitor 3%, Pf growth 96h inconclusive and AmpC no deterg 49%.
Screening Cc1n[nH]c(C)c1CCCCOc1ccccc1F returned AmpC inh detg -2%, Pf growth 48h 16%, AMA1 RON2 block -2%, HCV inhibitor inconclusive, Pf growth 96h 2.1µM* and AmpC no deterg -1%.
For CCOc1ccc(N(CC(=O)NCCc2ccccc2)C(=O)CCC(=O)Nc2cc(C)ccn2)cc1 the results were AmpC inh detg 6%, Pf growth 48h 4.7µM*, AMA1 RON2 block -19%, HCV inhibitor 17%, Pf growth 96h 14% and AmpC no deterg 15%.
Screening COc1ccc(NC(=O)c2c3c(nc4ccccc24)CCN(Cc2ccccc2)C3)c(OC)c1 returned AmpC inh detg 3%, Pf growth 48h 7.4µM*, AMA1 RON2 block -4%, HCV inhibitor inconclusive, Pf growth 96h 9.3µM* and AmpC no deterg 80%.
For CN1CCN(c2nc(N3CCN(CCO)CC3)nc3ccccc23)CC1 the results were AmpC inh detg -7%, Pf growth 48h -1%, AMA1 RON2 block 6%, HCV inhibitor inconclusive, Pf growth 96h inconclusive and AmpC no deterg -9%.
Oc1c(Cl)cc(Cl)cc1/C=N/NC(=S)NC1CC2C=CC1C2 (centres undefined) was read as AmpC inh detg -1%, Pf growth 48h 0.83µM*, AMA1 RON2 block -12%, HCV inhibitor inconclusive, Pf growth 96h inconclusive and AmpC no deterg 8.9µM*.
Screening O=C(CSCC(=O)NC1CC1)Nc1ccccc1 returned AmpC inh detg 1%, Pf growth 48h 26%, AMA1 RON2 block 2%, HCV inhibitor -10%, Pf growth 96h -13% and AmpC no deterg -10%.
For CCOC(=O)N1CCN(Cc2nc3cc(NC(=O)c4ccc([N+](=O)[O-])cc4)ccc3n2C(C)C)CC1 the results were AmpC inh detg 6%.
`Cc1cc(C(=O)O)c(=O)[nH]c1C` gave AmpC inh detg inconclusive, Pf growth 48h 35%, AMA1 RON2 block -1%, HCV inhibitor 11%, Pf growth 96h 2.6µM* and AmpC no deterg -5%.
`COc1ccccc1NC(=O)CSCc1cc(=O)c2cccc(Cl)c2[nH]1` gave AmpC inh detg 17%.
For CCN(CC)c1sc(S(=O)(=O)c2ccccc2)nc1S(=O)(=O)c1ccc(C)cc1 the results were AmpC inh detg 3%.
COc1ccc(O[C@H]2C=C[C@@H](c3ccccc3)O[C@@H]2COC(=O)CC/C(C)=N/O[C@@H](C)c2cc(-c3c(C)cc(C)cc3C)no2)cc1 was read as AmpC inh detg inconclusive, Pf growth 48h inconclusive, HCV inhibitor 1%[8.37 µM], Pf growth 96h 2.9µM* and AmpC no deterg -30%.
For COc1cc(NC(=O)c2ccc(C)cc2)c(OC)cc1NC(=O)CN1CCCCC1 the results were AmpC inh detg 0%, Pf growth 48h inconclusive, AMA1 RON2 block inconclusive, HCV inhibitor inconclusive, Pf growth 96h inconclusive and AmpC no deterg 72%.
For CCc1ccc(NC(=O)CSc2nc(-c3cccc(OC)c3)nc3c2Cc2c(CO)cnc(C)c2O3)cc1 the results were AmpC inh detg 14%.
CN1CCC(Nc2ncc3ncnc(Nc4ccc(F)c(Cl)c4)c3n2)CC1 was read as Pf growth 48h 1.7µM* and Pf growth 96h 3.4µM*.
Screening O=C1[C@H]2[C@@H](c3ccc(Cl)cc3)N3C(=O)N(c4cccc(F)c4)C(=O)[C@@]3(Cc3ccc(Cl)cc3)[C@H]2C(=O)N1C1CCCCC1 returned AmpC inh detg inconclusive, Pf growth 48h inconclusive, AMA1 RON2 block 7%, HCV inhibitor 26%, Pf growth 96h inconclusive and AmpC no deterg -45%.
`CCOC(=O)C1=NNC(C(=O)c2ccccc2)C1c1ccc(C)cc1` (centres undefined) gave AmpC inh detg 7%, Pf growth 48h 1.7µM*, AMA1 RON2 block -5%, HCV inhibitor -26%, Pf growth 96h 2.1µM* and AmpC no deterg -9%.
